# Records with an inconclusive call do not appear. Calls of active or inactive are those of the source. Calls follow the shape of the dose curve; as a rule, active = well fitted activation curve with a large enough effect in the repeat runs; inconclusive = weak or mixed curves; inactive = flat fitted curve, though single readings scatter.
# Test: A CellTox Green Cytotoxicity Assay to monitor cytotoxicity in HepG2 cells - 8 hour (AID 1224890); also: nearly all actives have a fitted effect of over 45% in size
# Settings: CellTox Green fluorescence; series mostly up to 76.8 µM; cytotoxicity increase: at the top concentration
# From the text: National Center for Advancing Translational Sciences [NCATS]
# NIH Chemical Genomics Center [NCGC]
# U.S. Environmental Protection Agency [EPA]
# National Institutes of Environmental Health Sciences [NIEHS]
# National Toxicology Program [NTP]
# Cell-based models are critical for drug discovery. Determining the natural cytotoxic effects resulting from test compounds is an essential research activity. A CellTox Green Cytotoxicity Assay to monitor cytotoxicity in real time of continues cell culture during 40 hours of the compound treatment was used to screen Tox21 10K library compounds in HepG2 cells. CellTox Green Cytotoxicity Assay is a nonlytic, homogeneous, biofluorescent method to measure cytotoxicity in cell culture after experimental manipulation. The assay system uses a proprietary asymmetric cyanine dye that is excluded from viable cells but preferentially stains the dead cell's DNA. […] Viable cells produce no appreciable increases in fluorescence. Therefore, the fluorescence signal produced by the binding interaction with dead cell DNA is proportional to cytotoxicity.
# The mixture of HepG2 cell suspension and reagents were dispensed at 600cells/6 ul/well in 1536-well tissue culture treated black solid bottom plates using a Multidrop dispenser. After the assay plates were incubated at a 37 C/5% CO2 incubator for 5 hours, 23 nL of compounds dissolved in DMSO, positive and negative controls was transferred to the assay plate by a pintool work station. The plates were incubated at 37 C for 40 hours. The fluorescence intensity were measured at 0h, 8h, 16h, 24h, 32h and 40h time points using ViewLux plate reader during compound treatment.
# % is scaled to controls: 0 for no effect and ±100 for the full control effect.
row,Compound,cytotoxicity increase
1,NC1CCN(c2cccc(Cl)n2)CC1,2.74% [at 35.3 µM] (inactive)
2,COc1cc(C(=O)N2CCOCC2)cc(OC)c1OC,0.203% [at 35.3 µM] (inactive)
3,NC(=O)c1c(Cl)cccc1Cl,-7.82% (inactive)
4,O=C(O)c1ccccc1S,-0.0458% [at 35.3 µM] (inactive)
5,CCN1CCCC(OC(=O)C(c2ccccc2)c2ccccc2)C1 (stereo not given),7.46% [at 35.3 µM] (inactive)
6,C=C(C)C(=O)NCCC[N+](C)(C)C,9.78% (inactive)
7,Cc1onc(-c2ccccc2)c1-c1ccc(S(N)(=O)=O)cc1,1.74% [at 35.3 µM] (inactive)
8,CCCCCCOC(=O)CC(CC(=O)OCCCCCC)(OC(=O)CCC)C(=O)OCCCCCC,-4.12% (inactive)
9,COC(C(=O)O)c1ccccc1 (stereo not given),1.41% (inactive)
10,CCCOc1ccccc1-c1nc2n[nH]nc2c(=O)[nH]1,-5.25% [at 35.3 µM] (inactive)
11,COc1cccc(OC)c1,-6.72% (inactive)
12,CCCCCCCCN(C)CCCCCCCC,-15.2% (inactive)
13,CCCc1ccccc1O,8.88% (inactive)
14,C=CCSCC1Nc2cc(Cl)c(S(N)(=O)=O)cc2S(=O)(=O)N1 (stereo not given),-7.86% [at 35.3 µM] (inactive)
15,Nc1cc(N)cc(C(=O)O)c1,4.1% (inactive)
16,CCCCCCCCCCC1CO1 (stereo not given),2.98% (inactive)
17,C[C@H]1O[C@@H](n2cc(F)c(=O)[nH]c2=O)[C@H](O)[C@@H]1O,-26.5% [at 35.3 µM] (inactive)
18,CCCCc1ccc(N)cc1,7.4% (inactive)
19,Nc1nc2c(ncn2CCC(CO)CO)c(=O)[nH]1,-11.6% [at 35.3 µM] (inactive)
20,COc1ccc(N=[N+]([O-])c2ccc(OC)cc2)cc1,0.642% (inactive)

row,Compound,cytotoxicity increase
1,C=C[Si](OC)(OC)OC,-11.8% (inactive)
2,CC(C)CCOC(=O)CC(C)C,-1.69% (inactive)
3,CC(C)COC(=O)c1ccccc1O,1.17% (inactive)
4,CC(C=O)Cc1ccc(C(C)C)cc1 (stereo not given),0.661% (inactive)
5,OCCN1C[C@H](O)[C@@H](O)[C@H](O)[C@H]1CO,-16% [at 35.3 µM] (inactive)
6,CCO[Si](C)(OCC)OCC,-6.14% (inactive)
7,CC(C)(C)OC(=O)N1C[C@@H](F)C[C@H]1C(=O)O,1.56% (inactive)
8,COC(=O)C1=C(C)NC(C)=C(C(=O)OCC(C)=O)C1c1ccccc1[N+](=O)[O-] (stereo not given),0.0681% [at 35.3 µM] (inactive)
9,Nc1nc(F)nc2c1ncn2[C@@H]1O[C@H](CO)[C@@H](O)[C@@H]1O,-9.68% [at 35.3 µM] (inactive)
10,CC(C)(C)N(CCO)CCO,-0.155% (inactive)
11,CN1[C@@H]2CC[C@H]1CC(NC(=O)n1c(=O)[nH]c3ccccc31)C2 (stereo not given in full),4.29% [at 35.3 µM] (inactive)
12,Nc1cc(C(Cl)=C(Cl)Cl)c(S(N)(=O)=O)cc1S(N)(=O)=O,-0.357% [at 35.3 µM] (inactive)
13,c1cc(CN2CCCCC2)cc(OCCCNc2nc3ccccc3s2)c1,1.5% [at 35.3 µM] (inactive)
14,C=C(C)C(=O)NCCCN(C)C,-13.4% (inactive)
15,CC1=CCC2C(C1)C2(C)C (stereo not given),4.58% (inactive)
16,O=C(O)C(O)[C@H](O)[C@@H](O)[C@H](O)[C@H](O)CO (stereo not given in full),0.878% (inactive)
17,Cc1nccn1CC1CCc2c(c3ccccc3n2C)C1=O (stereo not given),-3.67% [at 35.3 µM] (inactive)
18,NCCNC(=O)c1ccc(Cl)cn1,1.44% [at 35.3 µM] (inactive)
19,CC(C)[C@H](N)C(=O)OCCOCn1cnc2c(=O)[nH]c(N)nc21,-14% [at 35.3 µM] (inactive)
20,COc1nc(C)nc(N)n1,0.228% (inactive)

# Source: PubChem BioAssay (Tox21)
